Bioassay records from PubChem BioAssay.
ELG1 genotoxic = inducers of genotoxicity in HEK293T ELG1-luciferase cells; HEK293T ELG1-luciferase reporter, luminescence, 16 h; Potency, µM (highest dose often 46 µM), actives largely listed as activators; hit rate 1.3% among 330,000; AID 504466; further: nearly all actives have a fitted effect of over 60% in size
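After overnight (16 hr) compound treatment at 37 °C, ELG1-luciferase HEK293T cells were lysed with ONE-Glo; luminescence quantified 30 min later at room temperature.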
ELG1 repair inh = ELG1-dependent DNA repair inhibition | HEK293T ELG1-luciferase reporter, luminescence, 16 h; DNA damage induced by 5-fluorouridine | hit rate 2.3% among 330,000 | Potency, µM (highest dose often 46.1 µM), hits mostly inhibitors; further: nearly all actives have a fitted effect of over 55% in size
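Reporter activity after DNA damage by 5-fluorouridine is monitored. Compound-treated cells incubate 16 hr at 37 °C, then ONE-Glo is added for 30 min before luminescence reading.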
NPC1 prom act = activates the NPC1 promoter; Potency, µM (titrated, usually from 9.22 µM), actives largely listed as activators; AID 485313; hit rate 2.4% among 320,000; Huh7 NPC1 promoter luciferase reporter, 24 h; further: nearly all actives have a fitted effect of over 60% in size
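Cells: Huh7 expressing luciferase under the NPC1 promoter, 1500/well. Seeded 2 h, compound added, incubated 24 h at 37 °C. Luciferase reagent, 10 min ambient, then luminescence.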
SMN2 splice up = SMN2 splice variant enhancement; HEK293 SMN2-luciferase splicing reporter, luminescence, 30-36 h; Potency, µM (titrated, usually from 46.1 µM), usual class: activators; hit rate 2.8% among 210,000; AID 1458; further: nearly all actives have a fitted effect of over 55% in size
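qHTS luciferase splicing reporter: luminescence rises when SMN2 exon 7 is included in transfected HEK293 cells. Compound exposure lasted 30-36 h at 37C, with 4.5 mM final sodium butyrate as control, followed by a ONE-Glo read.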
Rab9 prom act = Rab9 promoter activation. AID 485297. Potency, µM (series often up to 9.22 µM), usual class: activators. hit rate 2.8% among 320,000. Huh7 Rab9 promoter-luciferase reporter, luminescence, 24 h; further: nearly all actives have a fitted effect of over 60% in size
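Luminescence read-out: Huh7 cells stably expressing Rab9-luciferase, treated 24 h with compound at 37 °C, then lysed with luciferase reagent for 10 min at ambient before reading.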
FLuc counter = firefly luciferase modulation, counter-screen for miR-21 project | P08659 | purified FLuc, Km substrates, luminescence inhibition | Potency, µM (highest dose often 57.5 µM), hits mostly inhibitors | hit rate 6.9% among 360,000 | AID 588342; further: nearly all actives have a fitted effect of over 55% in size
Target sequence (P08659 whole entry, looked up): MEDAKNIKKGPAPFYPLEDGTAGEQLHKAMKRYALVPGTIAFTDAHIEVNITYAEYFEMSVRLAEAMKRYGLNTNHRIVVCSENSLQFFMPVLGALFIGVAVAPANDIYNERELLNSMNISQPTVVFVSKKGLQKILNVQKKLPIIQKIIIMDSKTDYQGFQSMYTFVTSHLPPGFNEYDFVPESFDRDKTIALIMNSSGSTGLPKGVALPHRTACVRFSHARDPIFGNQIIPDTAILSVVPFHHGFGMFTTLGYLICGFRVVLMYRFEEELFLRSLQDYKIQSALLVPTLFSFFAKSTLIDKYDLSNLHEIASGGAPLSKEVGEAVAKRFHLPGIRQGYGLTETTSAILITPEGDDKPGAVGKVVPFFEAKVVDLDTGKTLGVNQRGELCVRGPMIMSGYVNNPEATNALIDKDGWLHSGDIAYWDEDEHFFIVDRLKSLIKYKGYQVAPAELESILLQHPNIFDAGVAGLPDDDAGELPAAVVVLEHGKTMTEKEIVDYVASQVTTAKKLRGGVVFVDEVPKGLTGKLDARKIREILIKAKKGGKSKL
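Purified P. pyralis luciferase (10nM final) with 10uM D-luciferin and 10uM ATP (Km levels) in 50mM Tris acetate pH 7.5, 10mM Mg acetate, 0.01% Tween-20, 0.05% BSA; qHTS 6-point titration, ~60 µM downward; luminescence read.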
Of the large screens only hits and unclear results are named; the others gave an inactive call. An excerpt weighted towards active compounds, which were near 9.4% of everything screened. The call rests on the fitted dose curve; in most records, active means well fitted curve in the direction sought with a large enough effect; inconclusive means small, poorly fitted or top-dose-only effect, or another doubt; inactive means no such curve, though single readings can be large; an effect the other way counts as inactive or inconclusive.

Cc1ccc2c(=O)c(C(=O)c3ccc(F)cc3)cn(CC(=O)NCc3ccccc3Cl)c2n1	none (no result: ELG1 genotoxic, ELG1 repair inh, NPC1 prom act, SMN2 splice up, Rab9 prom act)
COc1ccc(C(C(=O)NC(C)(C)C)N(C(=O)CCC(=O)Nc2cc(C)on2)c2c(C)cccc2C)cc1 (centres undefined)	none (no result: SMN2 splice up)
O=C(Cc1ccccc1)NCCc1csc2nc(-c3ccc(Cl)cc3)nn12	none (no result: ELG1 genotoxic, ELG1 repair inh, NPC1 prom act, SMN2 splice up, Rab9 prom act)
COc1ccc(-n2nc(C(=O)NCC(=O)NCc3ccc(F)cc3)c3ccccc3c2=O)cc1	ELG1 repair inh 16µM (no result: SMN2 splice up)
COc1ccccc1C(=O)Nc1ccnn1C1CCN(Cc2cc(C)c(C)cc2C)CC1	ELG1 repair inh 23µM (no result: SMN2 splice up)
Cc1ccc2cc(NC(=O)c3cccc(F)c3)ccc2n1	ELG1 genotoxic 2.59µM, ELG1 repair inh inconclusive, NPC1 prom act 0.631µM, Rab9 prom act 0.562µM, FLuc counter 2.69µM (no result: SMN2 splice up)
C/C(=N/NC(=O)c1ccc(Br)o1)c1ccncc1	ELG1 repair inh inconclusive, FLuc counter inconclusive
CCn1c(C(=O)NC2CCC(C)CC2)cc2sccc21 (centres undefined)	ELG1 genotoxic inconclusive, ELG1 repair inh inconclusive, NPC1 prom act 3.5µM, Rab9 prom act inconclusive, FLuc counter 15µM (no result: SMN2 splice up)
O=C(CC(=O)c1ccccc1)Nc1cccnc1Cl	ELG1 genotoxic inconclusive, ELG1 repair inh inconclusive, NPC1 prom act inconclusive, SMN2 splice up 13µM, Rab9 prom act inconclusive, FLuc counter 12µM
COc1ccccc1-c1ccc(SCc2ccccc2)nn1	ELG1 repair inh inconclusive, Rab9 prom act inconclusive, FLuc counter 13.5µM
CCCNC(=O)c1c(NC(=O)c2ccccc2F)sc2c1CCCCC2	none (no result: ELG1 genotoxic, ELG1 repair inh, NPC1 prom act, Rab9 prom act)
CC(=O)Nc1ccc(S(=O)(=O)NCCC(=O)N2CCN(C(c3ccccc3)c3ccccc3)CC2)cc1	none (no result: SMN2 splice up)
COc1cc(NC(=O)Cn2c(=O)ccc3cc(S(=O)(=O)N4CCCC4)ccc32)cc(OC)c1	none (no result: ELG1 genotoxic, ELG1 repair inh, NPC1 prom act, SMN2 splice up, Rab9 prom act)
C/C(=N/NC(=O)c1ccccn1)c1ccncc1	ELG1 genotoxic inconclusive, ELG1 repair inh inconclusive, NPC1 prom act 3.55µM, Rab9 prom act inconclusive, FLuc counter 16.9µM (no result: SMN2 splice up)
NC(=O)C1CCN(C(=O)COc2ccc3c(c2)oc(=O)c2ccccc23)CC1	FLuc counter inconclusive (no result: SMN2 splice up)
CC1(C)[C@@H](CC(=O)O)CCC[C@@H]1CC(=O)O	none (no result: ELG1 genotoxic, ELG1 repair inh, NPC1 prom act, Rab9 prom act, FLuc counter)
CCN(CC1CCCO1)C(=O)c1cc(COc2ccc(OC)cc2Cl)on1 (centres undefined)	ELG1 repair inh inconclusive, FLuc counter inconclusive (no result: SMN2 splice up)
Cc1cc(C)cc(NC(=O)N2CCC(CN3CCCCCC3)CC2)c1	none (no result: ELG1 genotoxic, ELG1 repair inh, NPC1 prom act, SMN2 splice up, Rab9 prom act)
C(=N\N1CCOCC1)/c1cn(-c2ccccc2)nc1-c1ccccc1	FLuc counter 24µM
C/C(=N\NC(=O)c1ccc(Cl)c(Cl)c1)c1ccccn1	ELG1 genotoxic inconclusive, ELG1 repair inh inconclusive, FLuc counter inconclusive (no result: SMN2 splice up)
C/C(=N\NC(=O)c1cc(-c2cccs2)nc2ccccc12)c1ccccn1	FLuc counter 24µM
CCC(CO)Nc1ncnc2c1cnn2-c1ccc(C)cc1 (centres undefined)	FLuc counter 3.4µM (no result: ELG1 genotoxic, ELG1 repair inh, NPC1 prom act, SMN2 splice up, Rab9 prom act)
C[C@]12C[C@@](C)(C=C1/C=C/c1ccc(C(F)(F)F)cc1)C(=O)C[C@H]2c1ccc(C(F)(F)F)cc1	none (no result: ELG1 genotoxic, ELG1 repair inh, NPC1 prom act, Rab9 prom act, FLuc counter)
Cc1cccc(N2CCN(S(=O)(=O)c3cc(-c4cc(C)no4)ccc3C)CC2C)c1 (centres undefined)	ELG1 repair inh inconclusive (no result: SMN2 splice up)
O=[N+]([O-])c1cc(C2Nc3cccc4cccc(c34)N2)ccc1Cl	NPC1 prom act inconclusive
Cc1ccccc1-c1nc2sc3c(c2c(=O)o1)CCC3	FLuc counter 2.4µM
CCOC(=O)c1sc(NC(=O)COc2ccc3c(c2)OCO3)nc1C	none (no result: SMN2 splice up)
NC(=S)c1cc2ccc(O)cc2oc1=O	FLuc counter inconclusive
Cc1cc(C)cc(OCC(=O)Nc2ccc3c(c2)C(=O)c2ccccc2C3=O)c1	ELG1 repair inh inconclusive
COc1ccc(OC)c(CNc2ccc3c(c2)nc(C)n3C)c1	none (no result: SMN2 splice up)
CCCc1nn2c(=O)cc(COC(=O)c3ccccc3NC(=O)c3ccc(Cl)cc3)nc2s1	none (no result: ELG1 genotoxic, ELG1 repair inh, NPC1 prom act, SMN2 splice up, Rab9 prom act)
Cc1ccc(Cn2nnc3c(=O)[nH]c(C4CCN(C(=O)c5cccs5)CC4)nc32)cc1	ELG1 repair inh 9.2µM
COC(=O)CSc1ccc(-c2nc3ccc(C)cc3[nH]2)cn1	ELG1 genotoxic inconclusive, ELG1 repair inh inconclusive, FLuc counter 2.69µM
